Experimental findings from PubChem BioAssay AID1508622 (National Center for Advancing Translational Sciences (NCATS), 2021) are described below.

SMILES strings stand for the structures. Some structures have more than one record in an assay (separate samples or runs), and their calls can disagree. Calls of active or inactive are those of the source. The call rests on the fitted dose curve; in most records, active means well fitted activation curve with a large enough effect; inconclusive means small, poorly fitted or top-dose-only effect; inactive means no such curve, though single readings can be large or run the other way.
Potency means the concentration at half of the fitted maximal effect.

The test can be described thus: Confirmatory qHTS for Identification of Small Molecule Activators of Huntingtin-Antisense Promoter Activity. To be noted: HEK293 HTT-AS promoter firefly luciferase reporter, 24 h; series mostly up to 57.5 µM; activity change, positive = activation: at the top concentration. The method in brief: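 2,500 luciferase reporter HEK293 cells/well; 24 h culture; cpds up to 57.5 uM final, PTC124 50 uM ctrl; 24 h, 37C; Dual-Glo FLuc reagent, 10 min RT; lum. Norm.: vehicle 0%, zero RLU -100%.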
(In general: In qHTS, concentration-response curves come from the screen itself.)
As to `O=C(NCc1ccc(F)cc1)C1CCN(C(=O)c2ccc(-n3ccc4ccccc43)s2)CC1`, the “activity change, positive = activation” value is -30.5% (inactive).

For `Cc1cccc(OCC(=O)Nc2ccc3c(c2)N(C)C(=O)c2ccccc2S3)c1`, the “activity change, positive = activation” value was -27.1% (inactive).

As to `COc1ccc2sc(N(Cc3cccnc3)C(=O)c3ccco3)nc2c1`, the “activity change, positive = activation” value was -47.5% (inactive).

Regarding `CCCCN(C)S(=O)(=O)c1cc(-c2cc(C)no2)ccc1C`, the “activity change, positive = activation” value was -87.7% (inactive).

Turning to `CC(=O)c1cccc(NS(=O)(=O)c2ccc3[nH]c4c(c3c2)CCCCC4)c1`, the “activity change, positive = activation” value was -89.9% (inactive).

Regarding `Cc1ccc(C(=O)Nc2ccc(F)cc2)cc1S(=O)(=O)N1CCCCCC1`, the “activity change, positive = activation” value is -30.4% (inactive).

On to `COC[C@H](NC(=O)c1cnc(C)s1)C(=O)N[C@@H](COC)C(=O)N[C@@H](Cc1ccccc1)C(=O)[C@@]1(C)CO1`, for which the “activity change, positive = activation” value is -74.1% (inactive).

With `O=C(CCCCCCC(=O)Nc1ccccc1)NO`, the Potency was 19 µM (active) and inactive.

For the compound `Cc1ccccc1CN1c2ccccc2-c2nc(SCC(=O)Nc3cc(F)ccc3F)ncc2S1(=O)=O`, the “activity change, positive = activation” value is -31% (inactive).

Consider `CCCCCN1C(C(=O)c2ccccc2)=C(OC(=O)CC)c2ccccc2S1(=O)=O`, for which the “activity change, positive = activation” value is -42.2% (inactive).

Consider `COc1cccc(C(=O)N2c3cc(C)ccc3C(C)(c3ccccc3)CC2(C)C)c1` (centres undefined), for which the “activity change, positive = activation” value was -75.5% (inactive).

With `Cn1c(=O)c2sccc2n2c(CCCC(=O)Nc3ccc(Oc4ccc(Cl)cc4)cc3)nnc12`, the “activity change, positive = activation” value is -57.8% (inactive).

Regarding `CC(C)[C@H](CO)Nc1nc(Nc2ccc(C(=O)O)c(Cl)c2)c2ncn(C(C)C)c2n1`, the “activity change, positive = activation” value is -3.92% (inactive).

For `COc1cc(CN(C(=O)COc2ccc(Br)cc2)c2ccccn2)cc(OC)c1OC`, the “activity change, positive = activation” value is -54.6% (inactive).

`COc1ccc(Cl)cc1NC(=O)CSc1nccn1-c1ccc(Cl)cc1`: the “activity change, positive = activation” value is -61.5% (inactive).

For `O=C(CSc1ccc(-c2ccccn2)nn1)Nc1ccc(F)c(F)c1`, the “activity change, positive = activation” value is -65.4% (inactive).

Regarding `Cc1ccc(CNC(=O)c2c(Nc3ccccc3C)sc(C(=O)c3ccc(F)cc3)c2N)cc1`, the “activity change, positive = activation” value was -52.7% (inactive).

As to `CC(C)OCc1cc(CN2CCN(c3cccc(C(F)(F)F)c3)CC2)c(O)c2ncccc12`, the “activity change, positive = activation” value was -49.4% (inactive).

As to `CCS(=O)(=O)NCCc1sc2nc(-c3ccc(OC)cc3)nn2c1C`, the “activity change, positive = activation” value is -25.2% (inactive).

Consider `CC(C)C[C@@H](C=O)NC(=O)[C@H](CC(C)C)NC(=O)[C@H](CC(C)C)NC(=O)OCc1ccccc1`, for which the “activity change, positive = activation” value is -78.2% (inactive).

In the case of `Cc1nc(C)c(-c2ccc(SCC(=O)Nc3ccc(F)c(F)c3)nn2)s1`, the “activity change, positive = activation” value was -50.1% (inactive).

Regarding `CC1CCCCN1S(=O)(=O)c1ccc2c(c1)oc(=O)n2CC(=O)Nc1ccc(Cl)cc1` (centres undefined), the “activity change, positive = activation” value was -38.9% (inactive).

With `CCOc1cc(CNCCSc2nnnn2-c2ccccc2)cc(Cl)c1OC`, the “activity change, positive = activation” value is -14.4% (inactive).

As to `O=C(NCc1ccccc1)c1ccc(CSc2nc3cccnc3n2Cc2ccccc2)cc1`, the “activity change, positive = activation” value was -24.7% (inactive).

Turning to `CC(C)Cc1ccc(S(=O)(=O)Nc2ccc3[nH]c(=O)[nH]c3c2)cc1`, the “activity change, positive = activation” value was -68.6% (inactive).

On to `COc1ccc(C)cc1NC(=O)CN1CCCN(S(=O)(=O)c2ccc(Br)cc2)CC1`, for which the “activity change, positive = activation” value is -26.8% (inactive).

As for `CCOc1ccc(-c2nc(CSCC(=O)NCCc3ccc(OCC)c(OCC)c3)c(C)o2)cc1`, the “activity change, positive = activation” value is -49.7% (inactive).

On to `CC(C)(C)C(=O)NCCc1nc2ccccc2n1CCCCOc1ccc(Cl)cc1`, for which the “activity change, positive = activation” value was -34.8% (inactive).

On to `O=C(Cn1c(=O)oc2cc(S(=O)(=O)N3CCCCCC3)ccc21)Nc1cccc(C(F)(F)F)c1`, for which the “activity change, positive = activation” value is -27.5% (inactive).

As to `CCn1c(SCc2ccc(F)cc2Cl)nc(=O)c2c(C(=O)OC)cc(C3CC3)nc21`, the “activity change, positive = activation” value is -31.5% (inactive).

In the case of `Cc1ccc(-c2nnc(Nc3ccc(F)cc3)c3ccccc23)cc1S(=O)(=O)NC(C)C`, the “activity change, positive = activation” value was -23.9% (inactive).

As for `O=C(c1ccc2c(c1)N(Cc1ccccc1)C(=O)c1ccccc1S2(=O)=O)N1CCCCCC1`, the “activity change, positive = activation” value is -30.5% (inactive).

With `O=C(NCC(c1cccnc1)N1CCN(Cc2ccccc2)CC1)C(=O)Nc1ccc(Cl)cc1` (centres undefined), the “activity change, positive = activation” value was -33.1% (inactive).

Consider `Cc1cc(Nc2cccc(C(F)(F)F)c2)nc2ccc(NC(=O)c3cccnc3)cc12`, for which the “activity change, positive = activation” value is -71.9% (inactive).

For `Cc1ccc(CN(C(=O)COc2cccc(Cl)c2)c2ccccn2)o1`, the “activity change, positive = activation” value was -10.8% (inactive).

Consider `CCN(CC)c1ccc(NC(=O)c2sc3nc(-c4ccccc4)cn3c2C)cc1`, for which the “activity change, positive = activation” value was -7.86% (inactive).

Take `Cc1ccc(C)c(N2CCN(C(=O)CCS(=O)(=O)c3ccc4c(c3)CC(=O)N4C)CC2)c1`: the “activity change, positive = activation” value was -33.1% (inactive).

Consider `COC(=O)C1=C(CS(=O)(=O)c2ccc(C)cc2C)NC(=O)NC1c1ccc(C)cc1` (centres undefined), for which the “activity change, positive = activation” value is -41.9% (inactive).

Regarding `Cc1cccc(N2CCN(C(=O)C3CCN(S(=O)(=O)c4c(C)noc4C)CC3)CC2)c1C`, the “activity change, positive = activation” value is -52.4% (inactive).
